According to PubChem BioAssay (EPA / NIEHS):
Values joined by “and” are separate entries in the source; they are usually repeats but may differ in a detail not shown here. Equal values may be shown once. Results filed as inconclusive are left out. Where a structure was tested more than once in an assay, its records may differ in their call. Active and inactive are the calls of the source. How the source made its calls, unless noted: active means hit-call score of the fitted dose curve at least 0.9, where 1 is the maximum; inactive means score below 0.9.

Tests used:
[1] = ATG_PPRE_CIS: Attagene CIS-FACTORIAL HepG2 Assay for human Peroxisome Proliferator-activated Response Element (PPRE) (AID 2282958); conditions: HepG2 PPRE cis-element reporter, Attagene transcription factor profiling; actives raise or lower the signal
Method in brief: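 DMSO served as negative control and baseline for bidirectional curve fitting. Signal came from PPRE-regulated reporter mRNA in HepG2 cells, measured 24 h post-dosing by RT-PCR, 6-FAM primer extension and capillary electrophoresis.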

[2] = ATG_Sox_CIS: Attagene CIS-FACTORIAL HepG2 Assay for human SRY-box transcription factor (SOX) (AID 2282960); conditions: HepG2 Attagene cis-factorial SOX reporter, mRNA; actives raise or lower the signal
Method in brief: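 Fluorescence-labelled cDNA fragments from reporter transcripts, sized by CE, give the signal. Cells: HepG2, transiently transfected with cis-regulated reporter units. Exposure 24 h; DMSO negative control; bidirectional curve fitting.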

[3] = target: Transcription factor Sp1 (Homo sapiens) (UniProt P08047); assay: ATG_Sp1_CIS: Attagene CIS-FACTORIAL HepG2 Assay for human Specificity Protein 1 (Sp1) (AID 2282961); conditions: HepG2 Sp1 cis-reporter transcription, actives raise or lower the signal
Method in brief: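 Chemicals are dosed onto HepG2 cells transfected with multiple cis-promoter reporter constructs, and after 24 h reporter RNA is reverse-transcribed, PCR-amplified and resolved by capillary electrophoresis for fluorescence quantitation; activity is scored up or down against DMSO.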

[4] = target: Signal transducer and activator of transcription 3 (Homo sapiens) (UniProt P40763); assay: ATG_STAT3_CIS: Attagene CIS-FACTORIAL HepG2 Assay for human Signal Transducer and Activator of Transcription 3 (STAT3) (AID 2282963); conditions: HepG2, Attagene cis-factorial STAT3 reporter transcription; actives raise or lower the signal
Method in brief: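 After a 24 h compound incubation, total RNA from MRTU-transfected HepG2 cells was converted to cDNA and reporter sequences PCR-amplified, labelled and profiled by capillary electrophoresis. Gain and loss of signal were referenced to DMSO.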

[5] = ATG_TA_CIS: Attagene CIS-FACTORIAL HepG2 Assay for human TA Basal Promoter (AID 2282964); conditions: HepG2 Attagene CIS-factorial TA basal promoter reporter; actives raise or lower the signal
Method in brief: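 Cis-factorial format in HepG2: reporters report endogenous factors, not chimeric Gal4 fusions. After 24 h treatment, reporter transcripts were measured by RT-PCR-capillary electrophoresis fluorescence, analysed bidirectionally versus DMSO.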

[6] = ATG_TCF_b_cat_CIS: Attagene CIS-FACTORIAL HepG2 Assay for human T-Cell-Factor with beta-catenin (TCF/b-cat) (AID 2282965); conditions: HepG2 TCF/beta-catenin cis-reporter transcription, actives raise or lower the signal
Method in brief: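 Endogenous TCF/LEF activity read as reporter transcript level via RT-PCR and capillary electrophoresis fluorescence in transfected HepG2, 24 h exposure; gain or loss of signal fitted against DMSO controls.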

[7] = ATG_TAL_CIS: Attagene CIS-FACTORIAL HepG2 Assay for human TAL Basal Promoter (AID 2282966); conditions: HepG2 Attagene cis-factorial TAL promoter reporter; actives raise or lower the signal;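 further: background control endpoint measuring basal TAL promoter reporter mRNA not a specific factor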
Method in brief: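 HepG2 cells transiently transfected with multiplexed cis-promoter reporter units, dosed 24 h. Reporter mRNA quantified by RT-PCR, 6-FAM labelling, HpaI digestion and capillary electrophoresis; TAL basal promoter serves as background control, fitted bidirectionally versus DMSO.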

[8] = ATG_TGFb_CIS: Attagene CIS-FACTORIAL HepG2 Assay for human Transforming Growth Factor (TGF) (AID 2282967); conditions: HepG2 Attagene CIS TGFb reporter, mRNA transcription; actives raise or lower the signal
Method in brief: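 Multiplexed cis-reporter HepG2 system, 24 h treatment; mRNA induction read by fluorescence after RT-PCR and CE; DMSO negative control, bidirectional curve fitting.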

[9] = ATG_VDRE_CIS: Attagene CIS-FACTORIAL HepG2 Assay for human Vitamin D Receptor Element (VDRE) (AID 2282968); conditions: HepG2 VDRE cis-reporter transcription, actives raise or lower the signal
Method in brief: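 In transiently transfected HepG2 liver cells, gain or loss of reporter mRNA after 24 h exposure is scored relative to DMSO, using fluorescence detection by capillary electrophoresis of RT-PCR products.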

[10] = target: Estrogen receptor (Homo sapiens) (UniProt P03372); assay: ATG_ERa_TRANS: Attagene TRANS-FACTORIAL HepG2 Assay for human Estrogen Receptor alpha (ERa) (AID 2282970; active means hit-call score of the fitted dose curve at least 0.9, where 1 is the maximum); conditions: HepG2 Attagene TRANS ERa GAL4 reporter, mRNA
Method in brief: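 HepG2 cells transiently transfected with multiplexed GAL4-UAS reporter units read out chimeric NR-Gal4 activity. After 24 h compound exposure, reporter mRNA was quantified by RT-PCR, 6-FAM labeling, HpaI digestion and capillary electrophoresis, relative to DMSO.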

[11] = target: Steroid hormone receptor ERR1 (Homo sapiens) (UniProt P11474); assay: ATG_ERRa_TRANS: Attagene TRANS-FACTORIAL HepG2 Assay for human Estrogen-Related Receptor alpha (ERRa) (AID 2282971; active means hit-call score of the fitted dose curve at least 0.9, where 1 is the maximum); conditions: HepG2 Attagene TRANS reporter, ERRa transactivation
Method in brief: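 HepG2 cells transiently transfected with GAL4-UAS reporter units and chimeric NR-Gal4 constructs; after 24 hour compound incubation, reporter mRNA quantified by RT-PCR, fluorescent labelling and capillary electrophoresis, gain of signal versus DMSO.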

[12] = target: X-box-binding protein 1 (Homo sapiens) (UniProt P17861); assay: ATG_Xbp1_CIS: Attagene CIS-FACTORIAL HepG2 Assay for human X-box Binding Protein 1 (XBP1) (AID 2282972); conditions: HepG2 XBP1 cis-element reporter, Attagene multiplex; actives raise or lower the signal
Method in brief: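 After a 24-hour chemical exposure of HepG2 cells carrying cis-regulated reporters, reporter mRNA levels are assessed. Quantification uses RT-PCR, 6-FAM labelling and capillary electrophoresis. Gain- or loss-of-signal is fitted against DMSO.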

[13] = ATG_M_19_TRANS: Attagene TRANS-FACTORIAL HepG2 Assay for M19 Transcription Factor (Internal Marker) (AID 2282974; active means hit-call score of the fitted dose curve at least 0.9, where 1 is the maximum); conditions: HepG2 Attagene TRANS-FACTORIAL M19 internal marker reporter
Method in brief: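 Multiplexed TRANS format: HepG2 liver cells bearing transient GAL4-UAS reporter units, chemical treatment 24 h, reporter transcripts quantified by RT-PCR plus capillary electrophoresis. DMSO defines baseline.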

[14] = target: Estrogen-related receptor gamma (Homo sapiens) (UniProt P62508); assay: ATG_ERRg_TRANS: Attagene TRANS-FACTORIAL HepG2 Assay for human Estrogen-Related Receptor gamma (ERRg) (AID 2282977; active means hit-call score of the fitted dose curve at least 0.9, where 1 is the maximum;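 further: hits increase reporter signal over DMSO so potencies reflect activators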); conditions: HepG2 Attagene TRANS reporter, ERRg transactivation
Method in brief: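 HepG2 cells transiently transfected with multiplexed GAL4-UAS reporter units and chimeric NR-Gal4 constructs were exposed to test chemicals for 24 h. Reporter mRNA was measured by RT-PCR, 6-FAM primer extension, HpaI digestion and capillary electrophoresis; gain-of-signal versus DMSO.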

[15] = ATG_RORE_CIS: Attagene CIS-FACTORIAL HepG2 Assay for human RAR-related Orphan Receptor Element (RORE) (AID 2282959); conditions: HepG2 Attagene cis-factorial RORE reporter, mRNA; actives raise or lower the signal
Method in brief: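 Transfect HepG2 with MRTUs; treat 24 h; extract RNA; RT with oligo(dT); PCR with reporter-specific primers; 6-FAM primer extension; HpaI digest 2 h at 37 C; capillary electrophoresis. Fit vs DMSO, bidirectional.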

[16] = ATG_SREBP_CIS: Attagene CIS-FACTORIAL HepG2 Assay for human Sterol Regulatory Element Binding (SREBP) (AID 2282962); conditions: HepG2 Attagene cis-factorial SREBP reporter, mRNA; actives raise or lower the signal
Method in brief: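 Twenty-four hours after chemical dosing of transfected HepG2 cultures, reporter RNA was converted to cDNA, amplified, end-labelled with 6-FAM and resolved by capillary electrophoresis. Responses were fitted relative to DMSO.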

[17] = target: Nuclear receptor subfamily 1 group I member 3 (Homo sapiens) (UniProt Q14994); assay: ATG_CAR_TRANS: Attagene TRANS-FACTORIAL HepG2 Assay for human Constitutive Androstane Receptor (CAR) (AID 2282969; active means hit-call score of the fitted dose curve at least 0.9, where 1 is the maximum;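 further: activators raise reporter mRNA above DMSO so AC50 marks induction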); conditions: HepG2 Attagene TRANS-FACTORIAL CAR reporter
Method in brief: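 Readout is reporter mRNA induction, quantified by fluorescent primer extension and capillary electrophoresis after RT-PCR. Cells were HepG2 transiently carrying chimeric NR-Gal4 constructs with GAL4-UAS reporters, treated for 24 h; activity scored upward from DMSO.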

[18] = ATG_GAL4_TRANS: Attagene TRANS-FACTORIAL HepG2 Assay for GAL4 (Internal Marker) (AID 2282976; active means hit-call score of the fitted dose curve at least 0.9, where 1 is the maximum); conditions: HepG2 Attagene TRANS GAL4 internal marker reporter
Method in brief: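 Background-control readout: GAL4-UAS reporter transcript in transiently transfected HepG2 cells after 24 h compound exposure. Measured by RT-PCR, 6-FAM primer extension, HpaI digest and capillary electrophoresis; gain-of-signal fit versus DMSO.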

[19] = target: Glucocorticoid receptor (Homo sapiens) (UniProt P04150); assay: ATG_GR_TRANS: Attagene TRANS-FACTORIAL HepG2 Assay for human Glucocorticoid Receptor (GR) (AID 2282978; active means hit-call score of the fitted dose curve at least 0.9, where 1 is the maximum;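 further: activators score as hits since higher reporter transcript over DMSO is fitted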); conditions: HepG2 Attagene TRANS GR reporter, mRNA transcription
Method in brief: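 Transiently transfected HepG2 cells express chimeric NR-GAL4 proteins acting on GAL4-UAS reporter units. Compounds are applied for 24 h. mRNA induction over DMSO is measured by capillary electrophoresis.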

Measured: AC50

Estrogen receptor (Homo sapiens), sequence (P03372 whole entry, looked up, the tested form may be a part): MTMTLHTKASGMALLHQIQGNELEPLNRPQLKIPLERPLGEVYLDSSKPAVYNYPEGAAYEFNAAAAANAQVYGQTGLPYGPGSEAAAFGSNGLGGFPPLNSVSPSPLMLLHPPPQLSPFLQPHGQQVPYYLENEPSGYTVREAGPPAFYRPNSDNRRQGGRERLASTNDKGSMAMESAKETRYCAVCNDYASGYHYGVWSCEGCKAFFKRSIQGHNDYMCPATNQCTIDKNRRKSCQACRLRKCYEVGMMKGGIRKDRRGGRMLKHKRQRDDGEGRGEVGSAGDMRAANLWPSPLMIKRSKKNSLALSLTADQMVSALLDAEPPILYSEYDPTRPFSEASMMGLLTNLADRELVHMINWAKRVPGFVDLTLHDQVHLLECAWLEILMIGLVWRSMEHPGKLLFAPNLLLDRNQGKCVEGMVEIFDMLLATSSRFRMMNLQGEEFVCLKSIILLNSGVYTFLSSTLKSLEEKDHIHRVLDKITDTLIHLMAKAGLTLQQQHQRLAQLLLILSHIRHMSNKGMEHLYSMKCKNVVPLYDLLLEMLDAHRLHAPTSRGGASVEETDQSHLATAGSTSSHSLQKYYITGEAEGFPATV
Glucocorticoid receptor (Homo sapiens), sequence (P04150 whole entry, looked up, the tested form may be a part): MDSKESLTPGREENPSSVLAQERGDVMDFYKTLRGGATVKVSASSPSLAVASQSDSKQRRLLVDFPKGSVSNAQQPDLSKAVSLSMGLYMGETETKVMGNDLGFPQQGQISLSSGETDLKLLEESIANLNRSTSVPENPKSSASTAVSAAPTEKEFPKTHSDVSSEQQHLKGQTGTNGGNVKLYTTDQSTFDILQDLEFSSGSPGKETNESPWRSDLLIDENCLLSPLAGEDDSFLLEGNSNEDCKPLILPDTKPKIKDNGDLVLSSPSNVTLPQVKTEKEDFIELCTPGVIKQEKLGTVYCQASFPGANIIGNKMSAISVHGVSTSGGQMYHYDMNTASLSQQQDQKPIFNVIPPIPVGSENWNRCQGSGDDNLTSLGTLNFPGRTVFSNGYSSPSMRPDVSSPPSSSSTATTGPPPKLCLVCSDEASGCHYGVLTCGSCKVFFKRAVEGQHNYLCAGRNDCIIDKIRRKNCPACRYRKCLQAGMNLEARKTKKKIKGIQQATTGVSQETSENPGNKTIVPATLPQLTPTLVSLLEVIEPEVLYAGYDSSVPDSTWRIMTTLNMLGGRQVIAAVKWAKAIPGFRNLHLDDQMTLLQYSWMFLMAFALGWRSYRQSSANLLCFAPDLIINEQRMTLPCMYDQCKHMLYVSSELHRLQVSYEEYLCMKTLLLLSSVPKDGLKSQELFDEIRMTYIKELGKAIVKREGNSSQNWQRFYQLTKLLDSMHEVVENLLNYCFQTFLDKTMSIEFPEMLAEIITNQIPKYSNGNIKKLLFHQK
Steroid hormone receptor ERR1 (Homo sapiens), sequence (P11474 whole entry, looked up, the tested form may be a part): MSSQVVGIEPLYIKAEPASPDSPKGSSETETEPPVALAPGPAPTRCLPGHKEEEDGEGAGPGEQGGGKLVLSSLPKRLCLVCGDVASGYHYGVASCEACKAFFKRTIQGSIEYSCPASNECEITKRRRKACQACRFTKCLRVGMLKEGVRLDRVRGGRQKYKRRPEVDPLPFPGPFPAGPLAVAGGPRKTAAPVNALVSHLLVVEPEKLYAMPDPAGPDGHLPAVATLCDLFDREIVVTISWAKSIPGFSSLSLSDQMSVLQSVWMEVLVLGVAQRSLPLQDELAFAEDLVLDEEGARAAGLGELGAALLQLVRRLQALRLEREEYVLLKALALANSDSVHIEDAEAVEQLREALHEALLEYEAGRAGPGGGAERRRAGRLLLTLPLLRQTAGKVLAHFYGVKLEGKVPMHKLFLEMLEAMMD
Nuclear receptor subfamily 1 group I member 3 (Homo sapiens), sequence (Q14994 whole entry, looked up, the tested form may be a part): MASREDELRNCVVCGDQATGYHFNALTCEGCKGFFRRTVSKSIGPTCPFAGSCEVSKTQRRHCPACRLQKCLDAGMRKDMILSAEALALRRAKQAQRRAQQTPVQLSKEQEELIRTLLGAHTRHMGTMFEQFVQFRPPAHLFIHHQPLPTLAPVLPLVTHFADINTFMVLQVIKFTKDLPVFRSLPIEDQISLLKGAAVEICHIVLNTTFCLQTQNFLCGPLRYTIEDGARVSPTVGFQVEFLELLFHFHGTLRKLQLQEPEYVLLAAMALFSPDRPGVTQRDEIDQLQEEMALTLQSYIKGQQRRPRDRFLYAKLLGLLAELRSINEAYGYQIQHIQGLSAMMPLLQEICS
Transcription factor Sp1 (Homo sapiens), sequence (P08047 whole entry, looked up): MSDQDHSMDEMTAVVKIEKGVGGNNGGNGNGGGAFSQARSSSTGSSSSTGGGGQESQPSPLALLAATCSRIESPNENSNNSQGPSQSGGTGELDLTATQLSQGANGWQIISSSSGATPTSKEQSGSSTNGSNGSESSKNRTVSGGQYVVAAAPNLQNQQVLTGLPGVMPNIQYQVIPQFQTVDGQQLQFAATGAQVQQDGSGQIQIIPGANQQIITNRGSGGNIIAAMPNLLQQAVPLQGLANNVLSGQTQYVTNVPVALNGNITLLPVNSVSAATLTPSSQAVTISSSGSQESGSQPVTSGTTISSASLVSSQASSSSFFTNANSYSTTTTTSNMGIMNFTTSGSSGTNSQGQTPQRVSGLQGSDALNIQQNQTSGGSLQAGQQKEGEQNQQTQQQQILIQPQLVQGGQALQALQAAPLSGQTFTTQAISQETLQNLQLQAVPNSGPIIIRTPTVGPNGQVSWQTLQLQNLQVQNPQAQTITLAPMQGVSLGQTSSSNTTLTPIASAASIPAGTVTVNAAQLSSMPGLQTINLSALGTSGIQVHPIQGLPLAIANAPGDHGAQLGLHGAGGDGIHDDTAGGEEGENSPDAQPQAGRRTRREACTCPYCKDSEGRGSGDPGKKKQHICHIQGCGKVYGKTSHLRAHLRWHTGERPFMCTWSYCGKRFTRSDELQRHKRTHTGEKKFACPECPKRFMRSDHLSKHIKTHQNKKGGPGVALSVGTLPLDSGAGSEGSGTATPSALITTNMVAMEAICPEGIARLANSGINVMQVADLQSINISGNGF
X-box-binding protein 1 (Homo sapiens), sequence (P17861 whole entry, looked up): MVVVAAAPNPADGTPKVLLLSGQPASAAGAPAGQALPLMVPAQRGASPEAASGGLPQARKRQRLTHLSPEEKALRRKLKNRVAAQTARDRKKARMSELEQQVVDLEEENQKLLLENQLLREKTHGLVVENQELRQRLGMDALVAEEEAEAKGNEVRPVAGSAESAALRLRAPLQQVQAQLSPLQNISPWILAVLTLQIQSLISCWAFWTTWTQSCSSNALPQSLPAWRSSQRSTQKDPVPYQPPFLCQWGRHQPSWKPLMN
Signal transducer and activator of transcription 3 (Homo sapiens), sequence (P40763 whole entry, looked up): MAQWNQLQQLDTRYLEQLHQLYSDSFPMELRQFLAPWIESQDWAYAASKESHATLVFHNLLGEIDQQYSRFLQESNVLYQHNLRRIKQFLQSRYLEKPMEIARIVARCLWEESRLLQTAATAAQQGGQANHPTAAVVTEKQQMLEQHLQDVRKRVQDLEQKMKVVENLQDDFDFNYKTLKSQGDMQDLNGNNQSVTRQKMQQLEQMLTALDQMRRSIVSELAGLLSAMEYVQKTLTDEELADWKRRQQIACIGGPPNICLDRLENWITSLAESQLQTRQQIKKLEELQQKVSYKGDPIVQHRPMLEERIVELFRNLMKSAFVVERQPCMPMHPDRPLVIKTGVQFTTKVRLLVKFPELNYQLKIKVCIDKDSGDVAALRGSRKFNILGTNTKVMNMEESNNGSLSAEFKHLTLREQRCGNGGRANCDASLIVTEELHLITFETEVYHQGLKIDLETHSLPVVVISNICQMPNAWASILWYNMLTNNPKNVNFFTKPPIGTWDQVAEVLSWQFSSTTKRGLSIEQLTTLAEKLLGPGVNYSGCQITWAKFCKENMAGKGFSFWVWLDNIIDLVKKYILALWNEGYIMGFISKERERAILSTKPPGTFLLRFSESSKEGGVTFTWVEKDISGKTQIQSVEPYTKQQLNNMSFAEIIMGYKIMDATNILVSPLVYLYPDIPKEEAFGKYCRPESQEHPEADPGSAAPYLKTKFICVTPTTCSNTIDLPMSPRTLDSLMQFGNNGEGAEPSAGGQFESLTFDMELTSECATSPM
Estrogen-related receptor gamma (Homo sapiens), sequence (P62508 whole entry, looked up, the tested form may be a part): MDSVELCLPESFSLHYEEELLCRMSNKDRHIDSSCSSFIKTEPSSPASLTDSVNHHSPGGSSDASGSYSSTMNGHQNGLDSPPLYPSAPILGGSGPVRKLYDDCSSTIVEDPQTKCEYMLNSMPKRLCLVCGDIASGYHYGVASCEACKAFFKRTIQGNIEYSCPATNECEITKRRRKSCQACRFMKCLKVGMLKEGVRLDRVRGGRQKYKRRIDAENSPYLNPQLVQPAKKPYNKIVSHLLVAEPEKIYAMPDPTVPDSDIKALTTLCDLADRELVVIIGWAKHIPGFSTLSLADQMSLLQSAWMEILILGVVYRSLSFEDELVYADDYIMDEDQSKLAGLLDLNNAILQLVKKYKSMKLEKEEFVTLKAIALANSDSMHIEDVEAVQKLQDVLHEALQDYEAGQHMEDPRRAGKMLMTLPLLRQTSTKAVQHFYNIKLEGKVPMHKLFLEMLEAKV

O=C(CC(=O)C(F)(F)C(F)(F)C(F)(F)F)c1cccs1
active: [1] 8.07 µM and 26.2 µM | [3] 39.6 µM | [7] 81 µM and 34.2 µM | [9] 11 µM | [12] 8.17 µM and 32.9 µM
inactive: [2] | [3] | [4] | [5] | [6] | [8] | [9] | [10] | [11] | [13] | [14]

O=C(Nc1cccc([N+](=O)[O-])c1)c1cc2ccccc2cc1O
inactive: [2] | [3] | [16] | [4] | [5] | [6] | [7] | [9] | [17] | [10] | [11] | [12]
active: [1] 4.22 µM | [15] 5.99 µM | [8] 48.1 µM

CCCCCCCCCCCCCCCC(=O)OC
inactive: [1] | [15] | [2] | [3] | [16] | [4] | [5] | [6] | [7] | [8] | [9] | [10] | [12] | [13] | [18]

O=C(CCCN1CCC(O)(c2ccc(Cl)cc2)CC1)c1ccc(F)cc1
inactive: [2] | [6] | [8] | [13]
active: [15] 52.4 µM | [16] 5.07 µM | [4] 59.5 µM | [5] 33.4 µM | [7] 53.8 µM | [12] 50.3 µM

O=C(O)c1cccc(C(=O)O)n1
inactive: [1] | [15] | [2] | [3] | [16] | [4] | [5] | [6] | [7] | [8] | [9] | [11] | [12] | [18] | [19]

NCc1cccc(CN)c1
inactive: [1] | [15] | [2] | [3] | [16] | [4] | [5] | [6] | [7] | [8] | [9] | [17] | [12] | [13] | [18] | [19]

Cc1ccccc1C(OCCN(C)C)c1ccccc1 (configuration not stated)
inactive: [1] | [15] | [2] | [3] | [16] | [4] | [5] | [6] | [7] | [8] | [17] | [11] | [12] | [18]
active: [16] 48.6 µM | [12] 124 µM

C=C(c1ccc(C(=O)O)cc1)c1cc2c(cc1C)C(C)(C)CCC2(C)C
inactive: [15] | [2] | [3] | [16] | [4] | [7] | [8] | [10] | [11] | [12] | [13] | [19]
active: [1] 9.14 nM and 19.3 nM | [15] 2.2 µM | [3] 32.9 µM | [5] 11.1 µM and 29.8 µM | [7] 30.4 µM | [10] 31.2 µM | [12] 16.9 µM
